Experimental data from PubChem BioAssay (NCI).
This is part of a sample that, as a whole, favours compounds with a hit. Of some 83,000 tested, about 20% had one in any assay.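 Assay: single dose, 48 h. Readout: percent growth (0 = no net growth; negative = cell death). Active: <10.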 Unmarked numbers belong to inactive results. The source made the active and inactive calls.

Tests used:
Experiment in all cases: NCI-60 one-dose screen, 48 h (100 = growth as untreated, 0 = no growth, -100 = all killed)
Details in all cases: 10 µM
[1] = tested on: EKVX NSCLC
[2] = tested on: SN12C renal
[3] = tested on: UO-31 renal
[4] = tested on: TK-10 renal
[5] = tested on: ACHN renal
[6] = tested on: CAKI-1 renal
[7] = tested on: A498 renal
[8] = tested on: MOLT-4 leukemia
[9] = tested on: SR leukemia
[10] = tested on: CCRF-CEM leukemia

| Compound | growth [1] | growth [2] | growth [3] | growth [4] | growth [5] | growth [6] | growth [7] | growth [8] | growth [9] | growth [10] |
| --- | --- | --- | --- | --- | --- | --- | --- | --- | --- | --- |
| CC(=O)c1cc(Br)ccc1O | 107% | 120% | 98.7% | 111% | 105% | 111% | 106% | 101% | 102% | – |
| Cc1cccc(Cl)c1NC(=O)c1ccc2nc(NC(=O)NC3CCN(C)CC3)sc2c1 | 90.9% | 73.8% | 84.1% | 83.8% | 102% | 100% | 104% | 77.9% | 86.7% | – |
| CCCCCCCCCCCCC1C/C=C\CCCC(=O)O1 (stereo unspecified) | 94% | 119% | 93.1% | 113% | 104% | 113% | 128% | 37.4% | -18.4% (active) | – |
| Cc1ccc2oc3nc(C)c(C(=O)NCc4ccccc4)cc3c(=O)c2c1 | 77.1% | 96.5% | 63% | 87.2% | 63.8% | 60.3% | 104% | 64.3% | 79.9% | – |
| CC1(C)CCC(=NNC(N)=S)CC1 | 90% | 105% | 83.9% | 75.9% | 99.7% | 96.2% | – | 99.8% | 116% | 30.3% |
| O=C(N/N=C/c1ccccc1O)C(O)(c1ccccc1)c1ccccc1 | 20% | 66.3% | 23.7% | 53.9% | 35.5% | 23% | – | 31.2% | 42.6% | 24.7% |
| CCOC(=O)CCC(NC(=O)c1ccc(N)cc1)C(=O)OCC (stereo unspecified) | 121% | 103% | 76.9% | 102% | 95.3% | 123% | 112% | 114% | 121% | – |
| O=C(NN1C(=O)CSC1c1ccc(Cl)cc1)c1cccnc1 (stereo unspecified) | 95.2% | 131% | 72.2% | 107% | 113% | 98.2% | – | – | – | 99.5% |
| CCn1cc(C(=O)O)c(=O)c2cnc(N3CCCC3)nc21 | 93.7% | 110% | 74.8% | 116% | 100% | 85.8% | 87.6% | 108% | 110% | – |
| CCCCCCCCCCCCCC[n+]1ccc(C(N)=O)cc1 | 1.08% (active) | 8.7% (active) | 50.7% | -65.2% (active) | 65.6% | 15.6% | 52.3% | -34.8% (active) | -15.8% (active) | 2.78% (active) |
| O=[N+]([O-])c1cccc(-c2ncc(-c3ccc(Cl)cc3Cl)[nH]2)c1 | 91.5% | 80.9% | 60.4% | 20.1% | -2.82% (active) | 100% | 104% | 22.1% | -36.6% (active) | – |
| Nc1nccc(Nc2ccccc2)n1 | 107% | 119% | 94.7% | 122% | 100% | 118% | 97.3% | 96.3% | 102% | 89.8% |
| COc1ccc2c(c1)N(CCO)C1=C(C(=O)OC1)C2c1ccccc1 (stereo unspecified) | 45% | 48.1% | 47.1% | 44.7% | 48.6% | 14.9% | -5.47% (active) | 35.4% | 20.7% | – |
| COc1cc(/C=N/NC(=O)c2ccccc2Nc2cccc(C(F)(F)F)c2)cc(OC)c1OC | 53.5% | 57.4% | 41.4% | -18.2% (active) | 2.47% (active) | 29.2% | -13.2% (active) | 28.3% | -4.43% (active) | – |
| O=C1CC[C@@H]2CCCC[C@@H]2C1 | 99.1% | 95.9% | 75.2% | 114% | 100% | 102% | 108% | 96.5% | 94.7% | – |
| Nc1ccc2c(c1)Cc1cc(N)c(Br)cc1-2 | 46.8% | 113% | 76.9% | 138% | 87% | 86.6% | – | 94.1% | – | 82.1% |

| Compound | growth [1] | growth [2] | growth [3] | growth [4] | growth [5] | growth [6] | growth [7] | growth [8] | growth [9] | growth [10] |
| --- | --- | --- | --- | --- | --- | --- | --- | --- | --- | --- |
| CN1CCC2(CC1)NC(=O)c1c(c3ccc(Cl)c(Cl)c3n1C)C2C#N (stereo unspecified) | 89% | 64.3% | 61.7% | 98.7% | 73.9% | -26.4% (active) | 59.8% | 64.1% | 39.4% | – |
| CCCCCCCCCCCCCCCCCC(=O)OCCCCCCC | 90.8% | 105% | 87.6% | 113% | 107% | 88% | – | – | – | 85% |
| CN(C)CCCn1c(=O)c2ccccc2c2cnc3[nH]ccc3c21 | 10.5% | 10.2% | 0.877% (active) | 8.77% (active) | -1.65% (active) | 22.5% | – | -5.39% (active) | -35% (active) | 18.6% |
| O=C(O)C(SC(C(=O)O)c1ccccc1)c1ccccc1 (stereo unspecified) | 104% | 99.9% | 87.6% | 106% | 104% | 91.8% | 107% | 103% | 101% | 97.8% |
| O=C1/C(=C/c2ccc(Cl)cc2)SC(=Nc2ccc(Cl)cc2)N1Cc1nc2ccccc2[nH]1 | 64.5% | 79.3% | 37.5% | 104% | 91.9% | 8.38% (active) | – | 57.3% | 46.6% | 62.6% |
| O=[P@@]1(c2ccccc2)O[C@H](COCc2ccccc2)[C@@H](OCc2ccccc2)[C@H](OCc2ccccc2)[C@H]1O | 70.7% | 82.9% | 90.5% | 76% | 78.7% | 72.8% | – | 94.3% | 103% | 92.3% |
| CO/N=C(/C(=O)NC1C(=O)N2C(C(=O)O)=C(COC(N)=O)CSC12)c1ccco1 (stereo unspecified) | 99.4% | 104% | 83.3% | 104% | 98.3% | 91.3% | 102% | 111% | 106% | – |
| COc1cc2nc(Nc3cccc(C(=O)O)c3)nc(N)c2cc1OC | 95.2% | 95.4% | 78.3% | 108% | 93.9% | 93.7% | 117% | 12.8% | 105% | – |
| COc1cc(Cc2cc(-c3ccc(Cl)cc3)n[nH]c2=O)ccc1O | -26% (active) | 98% | 83.9% | 157% | 109% | 132% | 104% | -59.9% (active) | -35.7% (active) | – |
| CCCCN(CCCC)c1cc(C(=O)CCCCCN)c2ccccc2n1 | 24% | 89.7% | -21.9% (active) | 82.6% | 85.5% | -45.4% (active) | 72.6% | -61.5% (active) | -69.3% (active) | – |
| COc1cc([C@@H]2c3cc4c(cc3C(Br)[C@H]3COC(=O)[C@H]23)OCO4)cc(OC)c1OC (stereo partly specified) | 22% | 31% | 8.5% (active) | 54.2% | 22.5% | 12.3% | – | – | – | -15.5% (active) |
| COc1ccc(-c2nc3sccn3c2-c2nc3c([nH]2)C(=O)c2ccccc2C3=O)cc1 | 83.1% | 86% | 71.3% | 111% | 86.4% | 84.7% | 49.7% | 76% | 76.6% | – |
| O=C1OCC2=C1C(c1cccc(Cl)c1)c1cc3c(cc1N2CCO)OCCO3 (stereo unspecified) | 49.4% | 30% | 22.1% | 68.4% | 30.5% | 19.9% | -18.1% (active) | 21.1% | 32.4% | – |
| CN(C)CCNC(=O)c1cccn2c(=O)c3cc4ccccc4cc3nc12 | 16.1% | 7.89% (active) | 18.2% | -29% (active) | 14.7% | -2.45% (active) | -56.7% (active) | -27.2% (active) | -29.9% (active) | – |
| O=C(/C(=C/c1ccccc1)CN1CCCCC1)c1ccccc1 | 6.23% (active) | -47.5% (active) | -93.8% (active) | -41.3% (active) | -59.3% (active) | -3.31% (active) | -77.1% (active) | 3.27% (active) | -12.4% (active) | 7.4% (active) |
